p53null 39C kill: p53 null cell cytotoxicity, nonpermissive temperature; Potency, µM (top dose mostly 46.1 µM), actives largely listed as cytotoxic; AID 904; actives 0.97% (n = 55,000); H1299 p53-null (neo) cells, 39C, ATPlite viability, 24 h; further: nearly all actives have a fitted effect of over 50% in size
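Cells seeded at 600/well, 37C overnight. Compound added (up to 46 uM), plates shifted to 39C for 24 hr. ATPlite added, luminescence read after 20 min at room temperature.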
PMP22 txn prim: modulates PMP22 transcription in S16 Schwann cells; S16 Pmp22-F2sN Schwann cells, FLuc/NLuc coincidence luminescence, 24 h; Potency, µM (series often up to 57.5 µM), usual class: inhibitors; actives 2% (n = 43,000); active means clear falling dose curves in both reporters; inconclusive means both reporters move, but less clearly or upward; inactive means either reporter flat; the % is the NLuc reporter signal
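qHTS, 1536-well. Cells seeded, compounds added by pin tool, 24 h 37C. Nano-Glo reagent 1 (lysis/FLuc), 10 min RT, read; Stop&Glo, 10 min RT, read NLuc.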
S16 viability: toxic to S16 Pmp22-F2sN Schwann cells. S16 Pmp22-F2sN Schwann cells (luciferase reporters placed in the Pmp22 gene) viability, CellTiter-Glo, 24 h. Potency, µM (series often up to 57.5 µM), hits mostly cytotoxic. actives 0.48% (n = 43,000). AID 1508642; further: nearly all actives have a fitted effect of over 65% in size
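Rat S16 Schwann reporter line, 24 h treatment with library compounds delivered at 23 nL per well. Cell viability by CellTiter-Glo luminescence.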
pS6 MEF inh: mTORC1 pathway inhibition measured by phospho-rpS6. Potency, µM (top dose mostly 38.3 µM), actives largely listed as inhibitors. AID 493208. actives 0.78% (n = 44,000). Tsc2-/- p53-/- MEF, phospho-rpS6 immunofluorescence/PI, 24 h; further: nearly all actives have a fitted effect of over 50% in size
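Immunofluorescence of rpS6 phosphorylation in Tsc2-/-, p53-/- MEFs after 24 h compound exposure, normalized to propidium iodide signal. Activity is expressed as % positive cells, thresholded with 7.5 nM rapamycin.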
p53null 32C kill: selectivity test: cytotoxicity in p53 null cells, permissive temperature; Potency, µM (top dose mostly 46.1 µM), hits mostly cytotoxic; actives 0.62% (n = 55,000); H1299-neo p53 null cells, ATP luminescence, 24 h, 32C; further: nearly all actives have a fitted effect of over 55% in size
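H1299-neo (p53 null) cells, 600/well, treated 24 h at 32C with compound up to 46 uM; ATPlite luminescence viability, normalized to DMSO and 100 uM tamoxifen; AC50 by Hill fit.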
A number is an active result; i = inactive; ? = inconclusive; nt = not tested or not shown. Most compounds without a hit are left out; they make up all but 3.2% or so of the library. Unless noted, the call rests on the fitted dose curve; in most records, active means well fitted curve in the direction sought with a large enough effect; inconclusive means small, poorly fitted or top-dose-only effect, or another doubt; inactive means no such curve, though single readings can be large; an effect the other way counts as inactive or inconclusive.

SMILES | p53null 39C kill | PMP22 txn prim | S16 viability | pS6 MEF inh | p53null 32C kill
CS(=O)(=O)c1ncc(Cl)c(C(=O)N(Cc2ccc(Cl)cc2)Cc2ccco2)n1 | ? | ? | 4.5µM | 1.8µM | ?
N#Cc1c(-n2ncnc2-c2ccc(F)cc2)sc2c1CCCCC2 | ? | i | i | i | 10µM
O=C(N/N=C\c1cc(Cl)ccc1O)c1ccc(S(=O)(=O)N2CCCCC2)cc1 | nt | nt | nt | nt | 7.1µM
COc1ccc(CNC(=O)c2nc(S(=O)(=O)Cc3ccccc3)ncc2Cl)cc1 | 13µM | 5.3µM | 5.6µM | 21µM | i
Cc1nc2c(-c3ccccc3)c(C)[nH]n2c(=O)c1Cc1ccc(Br)cc1 | nt | 9.5µM | 10µM | ? | nt
CCc1ccc(-c2nc(CSCC(=O)N3CCN(c4ccc(F)cc4)CC3)c(C)o2)cc1 | i | ? | ? | i | i
O=C(Nc1cccc(C(=O)N2CCCCC2)c1)c1nsc2ccccc12 | 10µM | i | i | i | ?
Cc1ccc(-n2c(=O)c3ccc(C(=O)NCc4ccccc4Cl)cc3n(Cc3ccccc3F)c2=O)cc1 | i | i | i | i | i
COC(=O)c1ccccc1NC(=O)C1=C(C)C(=O)OC12CCC(C)CC2 (configuration not stated) | i | i | i | i | i
CCS(=O)(=O)c1ncc(Cl)c(C(=O)N2CCN(c3cccc(Cl)c3)CC2)n1 | 3.2µM | ? | 4.5µM | 2.6µM | ?
COc1cccc(-n2c(SCC(=O)Nc3cccc(Cl)c3)nc3c(oc4ccccc43)c2=O)c1 | i | i | i | i | i
CCOc1ccccc1NC(=O)CN1C(=O)C(=O)c2ccccc21 | ? | ? | i | 2.6µM | i
Cc1[nH]n2c(=O)cc(-c3ccc(Cl)cc3)nc2c1-c1ccccc1 | nt | 8.5µM | 10µM | ? | nt
COc1ccc(Cl)cc1NC(=O)c1c(NCc2cccnc2)sc2c1CCC(C)C2 (configuration not stated) | i | ? | ? | 5.8µM | ?
Cc1ccc(Cl)cc1N1CCN(C(=O)c2ccc(CS(=O)c3ccccc3)o2)CC1 (configuration not stated) | i | 10µM | ? | ? | i
O=C(CSc1nc2c(oc3ccccc32)c(=O)[nH]1)Nc1cccc(Cl)c1 | 10µM | ? | i | i | 10µM
CCCCC(=O)OC1=C(C(=O)c2ccccc2)N(CC)S(=O)(=O)c2ccccc21 | ? | i | i | i | i
O=C(Nc1ccc2c(c1)CCC2)c1ccc(F)cc1 | i | nt | nt | nt | 10µM
COc1ccccc1CCNC(=O)C1CCN(c2nnc(C)c3c(C)n(-c4ccc(C)cc4)nc23)CC1 | 10µM | ? | ? | i | i
CCOc1ccccc1CNC(=O)C1CCN(c2nnc(C)c3c(C)n(-c4ccc(C)cc4)nc23)CC1 | 16µM | ? | ? | i | ?
CN1CCc2c(sc(NC(=O)CSc3ccccc3)c2-c2nc3ccccc3s2)C1 | ? | ? | i | ? | i
CCc1ccc(NC(=O)C2CCCN2S(=O)(=O)c2ccc3c(c2)CCCC(=O)N3)cc1 (configuration not stated) | i | i | i | i | i
CC1(C)CC(=O)c2sc(NC(=O)c3cccs3)nc2C1 | 1.1µM | nt | nt | nt | 2.2µM
CCc1nn(CC(=O)NCC(C)c2ccccc2)c(=O)c2cc3c(OC)cccc3n12 (configuration not stated) | i | nt | nt | i | ?
CCN(CCN(C)C)C(=O)C1CCN(S(=O)(=O)c2c(C)noc2/C=C/c2ccccc2F)CC1 | ? | ? | ? | 18µM | i
SMILES | p53null 39C kill | PMP22 txn prim | S16 viability | pS6 MEF inh | p53null 32C kill
Cc1cc2oc(C(=O)Nc3c(C(=O)Nc4ccccc4)oc4ccccc34)cc(=O)c2cc1C | i | i | ? | i | i
COc1ccc(S(=O)(=O)N(CC(=O)Nc2ccc(OC)cc2OC)c2ccc(Cl)cc2)cc1 | i | ? | i | i | i
Cc1ccc(N2CCN(S(=O)(=O)c3nnc(NC(=O)c4cccc(F)c4)s3)CC2)cc1 | i | i | i | i | i
Nc1ccc(N2CCN(c3ncc(C(F)(F)F)cc3Cl)CC2)c(C(F)(F)F)c1 | ? | ? | i | ? | ?
Cc1cc(-c2ccc(S(=O)(=O)Nc3cccc(C)c3C)s2)on1 | ? | 10µM | ? | ? | i
CCOc1ccccc1/C=C/c1onc(C)c1S(=O)(=O)N1CCC(C(=O)N(CC)CC)CC1 | i | ? | ? | i | i
COc1ccc(OC)c(CCNC(=O)c2cc3cccc4c3n2CC(C)S4)c1 (configuration not stated) | i | i | i | i | i
COc1ccc(-c2c(C)nn3c(C(F)(F)F)cc(-c4ccccc4)nc23)cc1OC | i | i | i | i | i
COc1cc(CN2CCc3nc(N4CCN(c5ccccn5)CC4)ncc3C2)cc(OC)c1OC | i | 8.9µM | 11µM | i | i
Cc1nn(-c2ccccc2)c2sc(C(=O)Nc3ccccc3Br)cc12 | i | i | i | i | i
CCCN(CCC)S(=O)(=O)c1ccc(C(=O)Nc2cccc(-c3nc4ccccc4[nH]3)c2)cc1 | i | 19µM | ? | i | i
CCc1ccccc1N1CC(c2nc3ccccc3n2CC(C)C)CC1=O (configuration not stated) | i | i | i | i | i
CCOC(=O)c1cc(-c2ccccc2)n(CCCC(=O)Nc2cccc(C)c2C)c1C | i | ? | i | i | i
O=C(NCc1ccccc1)c1nc(S(=O)(=O)Cc2ccccc2)ncc1Cl | i | 6.5µM | 8.9µM | 16µM | i
COc1ccc(NC(=O)Cn2nnc(C(=O)NCc3cccs3)c2N)cc1 | i | i | i | i | i
Cc1ccc(C)c(CN2CCC(CNC(=O)Nc3ccc(Br)cc3F)CC2)c1 | ? | ? | 28µM | ? | i
Cc1ccc(-n2nc3c(N4CCCC(C(=O)NCCc5ccccc5)C4)nnc(C)c3c2C)cc1 (configuration not stated) | i | ? | ? | i | i
CCOC(=O)c1ccc(NC(=O)CCCc2nc(-c3cc(OC)c(OC)c(OC)c3)no2)cc1 | i | i | i | i | i
COc1cccc(N2CCN(C(=O)C3CCN(S(=O)(=O)c4ccc5c(c4)oc(=O)n5C)CC3)CC2)c1 | i | i | i | i | i
CCc1ccc(S(=O)(=O)c2nnn3c2nc(Nc2ccc(NC(C)=O)cc2)c2sccc23)cc1 | ? | 11µM | i | i | ?
O=C(Nc1ccc2oc(-c3ccc4ccccc4c3)nc2c1)c1cc(Br)ccc1Cl | i | ? | i | 16µM | i
CCc1ccc(S(=O)(=O)c2cn(Cc3ccc(OC)cc3)c3cc(OC)c(OC)cc3c2=O)cc1 | i | i | i | i | i
